Pf Dd2 inh – qHTS Primary assay for Inhibitors of Plasmodium falciparum Dd2 growth in vitro; Potency, µM (top dose mostly 28.9 µM), for inactives: at the highest dose activity, negative = inhibition, most hits filed as inhibitors; AID 1347417, 2020; P. falciparum Dd2 growth, SYBR Green, 72 h; 120,000 compounds, 4.3% hits; active = well fitted inhibition curve with a large enough effect;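 also: plate controls were DMSO vehicle for no effect and reference drug for full effect; nearly all actives have a fitted effect of over 65% in size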
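Infected erythrocytes (Dd2, 0.3% parasitemia, 2.5% hematocrit final) are added to compound in RPMI-1640/Albumax II medium, grown 72 h at 37C in low oxygen, then lysed with saponin/Triton-X containing SYBR Green and read by fluorescence.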
An asterisk follows results filed as active; i = inactive; [ ] = remark or other dose. The entries come from a sample that favours hits as a whole. Potency is read from the fitted curve at half-maximal effect.

SMILES | Pf Dd2 inh
CC(C)CC(=O)N1[C@@H]2CC[C@H]1CC(NC(=O)c1ccc(F)cc1)C2 (some centres not stated) | -18%
COC(=O)c1ccccc1NC(=O)Cn1cccc1-c1nc(-c2ccccc2)no1 | 21%
Cc1ccc(S(=O)(=O)Nc2nc3n(n2)C(c2ccc(F)cc2)C=C(c2ccccc2)N3)cc1 (configuration not stated) | -30%
O=C(Nc1ccccc1)C1=NO[C@@H]2CN(Cc3ccccn3)C[C@H]12 | -15%[44.1 µM]
COCC1CN(C(C)=O)CC12CCN(C(=O)c1ccc(C)c(F)c1)CC2 (configuration not stated) | i
COCCc1nn2c(=O)cc(COC(=O)C(c3ccccc3)c3ccccc3)nc2s1 | 1.3µM*
Cc1noc(C)c1-c1cc2c(c(-c3cccnc3)c1)C(=O)N(C)C2 | -13%[44.1 µM]
Cc1nn(-c2ccc(F)cc2)c(C)c1[C@@H]1C=C[C@@H](NS(=O)(=O)c2cccs2)C1 | i
COC(=O)c1cc(N2CCC(C(C)N3CCN(C)CC3)CC2)ncn1 (configuration not stated) | -2%
O=C(Nc1ccc2c(N3CCCCC3)ncnc2c1)c1ccccc1C(F)(F)F | 11µM*
CCC1Oc2ccc(NC(=O)C(CC)c3ccccc3)cc2CN(Cc2ccccc2)C1=O (configuration not stated) | -15%
O=C(c1ccc2c(c1)OCO2)N1CCC2(CC1)N=C(c1ccc(Cl)cc1)NO2 | 7.9µM*
COc1ccc(F)c(CN2CCCC(O)(CN3CCCCC3)C2=O)c1 (configuration not stated) | i
C#CCNC(=O)[C@H]1O[C@H](CCN(C)CCN(C)C)CC[C@@H]1O | 11%[44.1 µM]
O=C(CCNC(=O)c1cnccn1)NC1CCCc2c1[nH]c1ccc(F)cc21 (configuration not stated) | -9%
Cc1c(CN(C)c2cc(C3CC(O)C3)nc(N)n2)[nH]c2ccccc12 (configuration not stated) | -16%
Cc1nc2ccc(C(=O)N[C@@H]3CCOC[C@H]3Oc3ccccn3)cc2s1 | -6%
COc1cccc(CN2CCCC(C(=O)NCc3ccccc3)CCNC(=O)CC2)c1 (configuration not stated) | 6.3µM*
Cc1ccc(-n2c(=O)c3cccnc3n2CC(=O)NCc2ccc(Cl)cc2)cc1 | -6%
O=C(c1cn(CC2CCCO2)nn1)N1CCN(c2cccc(C(F)(F)F)c2)CC1 (configuration not stated) | -21%
CN(Cc1cn(-c2ccccc2)nn1)Cc1noc2c1CCCC2 | 3%
CCC(=O)N1CCc2cc(Br)cc(S(=O)(=O)N3CCCC(C(=O)NCc4ccc(C)cc4)C3)c21 (configuration not stated) | i
Cc1ccc(-c2nc(S(=O)(=O)c3ccc(C)cc3)c(N3CCN(c4ccccc4)CC3)o2)cc1 | 25%
COc1ccc(OC)c(CNC(=O)c2c(OC)cc(=O)n3c2CCCC3)c1 | -4%
Cc1noc(C)c1-c1cc2cc(CN(C)C)oc2c(-c2ccc([S+](C)(=O)[O-])cc2)n1 | 8.9µM*
SMILES | Pf Dd2 inh
Cc1ccc(-c2ccc3nnc(CNC(=O)c4cccc(N(C)C)c4)n3n2)cc1 | i
CCOc1ccc(NC(=O)c2c(NCc3ccc(C)o3)sc3c2CCCCC3)cc1 | 11µM*
CCC(C)NC(=O)C(NC(=O)c1ccc(C)cc1)C1CCN(C(=O)C(C)C)CC1 (configuration not stated) | -12%
Cc1cn2nc(C(=O)NCCc3ccccc3)cc2c(N2CCCC2)n1 | i
Cc1ncc2n1C(=O)N(C1CCN(CC3CC3)CC1)C2 | 24%[44.1 µM]
CCn1cc2nc(SCc3ccc(F)cc3)n(Cc3ccc(Cl)cc3)c(=O)c2n1 | -4%
CCC1c2nccn2CCCN1C(=O)CCn1cccn1 (configuration not stated) | -8%
CCOC(=O)c1c(NC(=O)COc2ccc(Br)cc2)sc(C(C)=O)c1C | i
O=C(NC1CC1)c1ccc(CC2CCN(C(=O)c3ccc4ccccc4n3)CC2)cc1 | 2µM*
CC(C)c1noc(-c2cn(C3CCN(C(=O)Cc4ccc(F)cc4)C3)nn2)n1 (configuration not stated) | 200%
CNC(=O)CCn1ncc2cc(OCc3ccccc3-c3ccccc3COC)ccc21 | 4µM*
CCc1ccccc1NC(=O)CN1C(=O)c2cccnc2Sc2ccccc21 | -19%
COCCCNc1nc2c([S+](=O)([O-])c3ccc(OC)cc3)nnn2c2ccccc12 | -19%
O=C(O)c1cccc(C2CCCN(C(=O)c3ccccc3-c3ncn[nH]3)C2)c1 (configuration not stated) | -1%
O=C(COc1ccc(F)cc1)N1CCC2(CC1)NC(=O)N(c1ccccc1Cl)N2 | -18%
CN(Cc1cccc(C(F)(F)F)c1)S(=O)(=O)c1cccs1 | 11%[44.1 µM]
Cc1nn(-c2ccc(C(F)(F)F)cc2)c(C)c1[C@@H]1C=C[C@@H](NC(=O)CC(C)(C)CC(=O)O)C1 | i
COc1cc(F)c(CN2CC[C@@](O)(C3CC3)[C@H](C)C2)cc1OC | i
COc1cccc(CN2Cc3nc(Oc4ccccc4)ccc3OCC2=O)c1 | i
O=C(O)C1(Oc2ccc3ccccc3c2)CCN(c2ncnc3nc[nH]c23)CC1 | -12%
CCOC(=O)c1ccc(NC(=O)c2oc(=O)c3ccccc3c2-c2ccccc2)cc1 | 24%
